The text below walks through data of PMC11062922 (Nature Chemical Biology, 2023).

Holding throughout (parameters): species or system human, MV4-11 + K-562 + COLO205 + SK-N-BE2 + OVCAR-8
Assay [1] deals with COX5A. To be noted: read-out: apparent Kd, n = 1.
Assay [2] concerns DCTPP1. To be noted: read-out: apparent Kd; compound concentrations:100 nM and 1000 nM (sheet 'Samples'); n = 1.
Assay [3] deals with NNT. To be noted: read-out: apparent Kd, n = 1.
The test system of assay [4] is PRKAA1. The conditions noted are these: read-out: apparent Kd, n = 1.
Assay [5] deals with PAK4. To be noted: read-out: apparent Kd; compound concentrations:100 nM and 1000 nM (sheet 'Samples'); n = 1.
The test system of assay [6] is SLK. To be noted: read-out: apparent Kd, n = 1.
The subject of assay [7] is PIK3C2A. To be noted: read-out: apparent Kd, n = 1.
For assay [8], the system named is STK26. To be noted: read-out: apparent Kd, n = 1.
Assay [9] concerns BRAF. The conditions noted are these: read-out: apparent Kd, n = 1.
Assay [10] relates to MAP3K11. To be noted: read-out: apparent Kd, n = 1.
The test system of assay [11] is PRKAA2. The conditions noted are these: read-out: apparent Kd, n = 1.
For assay [12], the system named is MAP4K2. To be noted: read-out: apparent Kd, n = 1.
The subject of assay [13] is STK4. The conditions noted are these: read-out: apparent Kd, compound concentrations: 100 nM and 1000 nM (sheet 'Samples'), n = 1.
Assay [14] concerns PRKAG2. The conditions noted are these: read-out: apparent Kd, n = 1.
The subject of assay [15] is PRKX;PRKY. The conditions noted are these: read-out: apparent Kd; compound concentrations: 100 nM and 1000 nM (sheet 'Samples'), CATDS: 3.2948163641369002E-2; n = 1.
The test system of assay [16] is STRADA. To be noted: read-out: apparent Kd, n = 1.
Assay [17] relates to MARK4. The conditions noted are these: read-out: apparent Kd; compound concentrations:100 nM and 1000 nM (sheet 'Samples'); n = 1.
Assay [18] deals with CSNK1E. To be noted: read-out: apparent Kd, n = 1.
Setting [19] is: compound concentrations:100 nM and 1000 nM (sheet 'Samples').

Read-outs that look alike come from different tables or passages of the source.

For `O=S(=O)(c1ccc(-c2ccnc3[nH]ccc23)cc1)N1CCCC1` [GSK846226A], the potency estimated from few doses in [1] (setting [19]) is 848 nM; in assay [2] it was 2150 nM; in assay [3] (setting [19]), 2150 nM.
As to `CN(C)Cc1ccc(-c2ccc3c(Nc4ccc(Oc5ccccn5)cc4)ccnc3c2)o1` [GW567148X], the potency estimated from few doses in assay [4] (compound concentrations: 100 nM and 1000 nM (sheet 'Samples'), CATDS: 1.81087827293436E-2) is 1380 nM.
With `COc1cc2ncn(-c3cc(OCCCc4ccccc4)c(C(N)=O)s3)c2cc1OC` [GSK205189A], the potency estimated from few doses in assay [5] is 1350 nM; in assay [4] (setting [19]), 1020 nM.
For `CNC(=O)c1ccccc1Nc1nc(Nc2cccc(CS(C)(=O)=O)c2)ncc1C.O=CO` [GSK1520489A], the potency estimated from few doses in assay [6] (compound concentrations: 100 nM and 1000 nM (sheet 'Samples'), CATDS: 2.2249249802163501E-2) was 107 nM.
On to `O=S(=O)(CCOCc1ccc(-c2ccc3ncnc(Nc4ccc(OCc5cccc(F)c5)c(Cl)c4)c3c2)o1)c1ccccc1` [GW615311X], for which the potency estimated from few doses in [7] (compound concentrations: 100 nM and 1000 nM (sheet 'Samples'), CATDS: 2.34385173398927E-2) is 2050 nM; in assay [8] (compound concentrations: 100 nM and 1000 nM (sheet 'Samples'), CATDS: 2.23099896492461E-2) it was 2340 nM.
With `CC(=O)N1CCN(c2ccc(Nc3nccc(-c4sc(C(C)C)nc4-c4cccc(NS(=O)(=O)c5ccccc5)c4)n3)cn2)CC1` [GSK1645872A], in [9] (compound concentrations: 100 nM and 1000 nM (sheet 'Samples'), CATDS: 3.03150696001999E-2), the potency estimated from few doses is 721 nM.
In the case of `Nc1nc(N)c2nc(-c3ccccc3)[nH]c2n1` [SKF-12778], in assay [7] (setting [19]), the potency estimated from few doses is 2130 nM.
For the compound `CC(C)c1nc(-c2cccc(NS(=O)(=O)c3c(F)cccc3F)c2F)c(-c2ccnc(Nc3ccc(N4CCOCC4)nc3)n2)s1` [GSK2008607A], the potency estimated from few doses in assay [9] (compound concentrations: 100 nM and 1000 nM (sheet 'Samples'), CATDS: 1.89965490605935E-2) was 1670 nM; in assay [10] (compound concentrations: 100 nM and 1000 nM (sheet 'Samples'), CATDS: 3.6955578451965801E-2), 316 nM; in assay [11] (compound concentrations: 100 nM and 1000 nM (sheet 'Samples'), CATDS: 2.0597012246937899E-2), 1250 nM.
As to `CC(C)c1nc(-c2ccc(F)c(NS(=O)(=O)c3c(F)cccc3F)c2)c(-c2ccnc(Nc3ccc(N4CCOCC4)nc3)n2)s1` [GSK1804250A], in [9] (setting [19]), the potency estimated from few doses was 939 nM.
As to `Nc1ncc(-c2cn[nH]c2)c2scc(-c3ccc4c(c3)CCN4C(=O)Cc3ccccc3)c12` [GSK2593067A], the potency estimated from few doses is 200 nM in assay [12] (compound concentrations: 100 nM and 1000 nM (sheet 'Samples'), CATDS: 0.15564611372576101); 768 nM in assay [13] (CATDS: 7.8104026917421798E-2).
`CC(C)c1nc(-c2cccc(NS(=O)(=O)c3c(F)cccc3F)c2)c(-c2ccnc(Nc3ccc(N4CCOCC4)nc3)n2)s1.Cl` [GSK1723980B]: the potency estimated from few doses in assay [9] (compound concentrations: 100 nM and 1000 nM (sheet 'Samples'), CATDS: 2.6842704761094599E-2) is 243 nM; in [10] (compound concentrations: 100 nM and 1000 nM (sheet 'Samples'), CATDS: 1.8312802074437001E-2), 662 nM.
In the case of `Clc1ccc(-c2nn3ncccc3c2-c2ccnc(Nc3ccccc3)n2)cc1` [GW829055X], the potency estimated from few doses in [3] (compound concentrations: 100 nM and 1000 nM (sheet 'Samples'), CATDS: 0.15486403103885801) was 130 nM; in assay [14] (compound concentrations: 100 nM and 1000 nM (sheet 'Samples'), CATDS: 5.2406473036639797E-2), 681 nM.
Consider `Cc1ccc(-n2nc(C(C)(C)C)cc2NC(=O)Nc2ccc(OCCN3CCOCC3)cc2)cc1` [BIRB0876BS], for which the potency estimated from few doses in [1] (setting [19]) is 963 nM.
As for `Fc1cccc(COc2ccc(Nc3ncncc3C#Cc3ccccc3)cc2Cl)c1` [GW651576X], the potency estimated from few doses was 1770 nM in [3] (compound concentrations: 100 nM and 1000 nM (sheet 'Samples'), CATDS: 5.0215020986353498E-2); 1670 nM in assay [14] (compound concentrations: 100 nM and 1000 nM (sheet 'Samples'), CATDS: 5.1701945188740897E-2); 1350 nM in assay [8] (compound concentrations: 100 nM and 1000 nM (sheet 'Samples'), CATDS: 5.7539827795964102E-2).
In the case of `COc1ccc(COc2ccc(Cc3cnc(N)nc3N)cc2OC)cc1` [GW632580X], in [3] (setting [19]), the potency estimated from few doses is 1910 nM.
For the compound `COc1ccc(C2=C(c3cn(C)c4ccccc34)C(=O)NC2=O)cc1OC` [RO3206363-000], the potency estimated from few doses in [15] is 1620 nM; in assay [8] (compound concentrations: 100 nM and 1000 nM (sheet 'Samples'), CATDS: 3.3943818014748203E-2) it was 1450 nM; in assay [13] (CATDS: 7.8788816860825395E-2), 166 nM; in [16] (compound concentrations: 100 nM and 1000 nM (sheet 'Samples'), CATDS: 3.11031335260477E-2) it was 2050 nM.
For the compound `Cc1[nH]nc2c1N=C(c1ccccc1Cl)c1cc([N+](=O)[O-])ccc1N2` [RO0274406-000], the potency estimated from few doses in assay [1] (compound concentrations: 100 nM and 1000 nM (sheet 'Samples'), CATDS: 8.1877347137814999E-2) is 832 nM.
As to `COc1cc(F)c(F)c(F)c1C(=O)c1cnc(NC2CCN(S(C)(=O)=O)CC2)nc1N` [RO4600703-000], the potency estimated from few doses in [6] (setting [19]) is 471 nM.
For the compound `COc1cc2ncn(-c3cc(O[C@H](C)c4ccccc4Cl)c(C(N)=O)s3)c2cc1OC` [GSK237701A], the potency estimated from few doses in assay [14] (setting [19]) is 1520 nM; in assay [6] (setting [19]), 782 nM.
As for `Cc1ccc(NC(=O)c2ccc(Cl)cc2)cc1-c1ccc(C(=O)Nc2ccncc2)cc1` [GSK1398467A], the potency estimated from few doses in assay [3] (compound concentrations: 100 nM and 1000 nM (sheet 'Samples'), CATDS: 0.228122835279086) was 956 nM.
As to `Cn1cc(C2=C(c3cn(CCCCCO)c4ccccc34)C(=O)NC2=O)c2ccccc21` [RO0318053-000], in assay [11] (compound concentrations: 100 nM and 1000 nM (sheet 'Samples'), CATDS: 8.4372577909481605E-2), the potency estimated from few doses is 1450 nM.
Take `COc1cc2ncn(-c3cc(OCc4sccc4Cl)c(C(N)=O)s3)c2cc1OC` [GSK448459A]: the potency estimated from few doses in assay [12] (setting [19]) was 827 nM; in [6] (setting [19]), 434 nM.
Consider `NC(=O)c1cccnc1COc1cc(-c2ccc(N3CCOCC3)nc2)cc2ncccc12` [BI01125081], for which the potency estimated from few doses in [2] was 1970 nM; in [10] (setting [19]) it was 1890 nM.
Take `Nc1c(C(=O)c2ccccc2)cnn1-c1ccc(F)cc1` [RO1151246-000]: the potency estimated from few doses is 1920 nM in assay [10] (setting [19]); 1290 nM in assay [17]; 1660 nM in assay [7] (setting [19]); 1780 nM in [11] (setting [19]); 1890 nM in assay [8] (setting [19]); 1830 nM in assay [16] (setting [19]).
For the compound `Fc1ccc(-c2ncn(C3CCNCC3)c2-c2ccnc(Oc3ccc4c(c3)OCO4)n2)cc1` [SB-250715], in assay [18] (setting [19]), the potency estimated from few doses is 811 nM.
In the case of `Fc1ccc(-c2nn3ccccc3c2-c2ccncc2)cc1` [GW434756X], the potency estimated from few doses in assay [18] (compound concentrations: 100 nM and 1000 nM (sheet 'Samples'), CATDS: 9.3100036539018993E-2) was 644 nM.
